# The source made the active and inactive calls. Unless noted, no rule for the calls is given here.
# How the values were obtained:
# [1] = compound effects on lung adenocarcinoma cell viability – A549, calcein-AM fluorescence, 48 h, basal, profiling panel (AID 1162); details: higher = more signal; also: test concentration not given here
# [2] = compound effects on differentiated 3T3-L1 adipocyte viability – cell-based, 3T3-L1 adipocytes, calcein-AM fluorescence, 48 h, basal, profiling panel (AID 1163); details: 3T3-L1 adipocytes viability, higher = more signal; also: test concentration not given here
# [3] = compound effects on hepatocellular carcinoma cell viability – HepG2, calcein-AM fluorescence, 48 h, basal, profiling panel (AID 1164); details: higher = more signal; also: test concentration not given here
# [4] = compound effects on multiple myeloma cell viability – MM1S, calcein-AM fluorescence, 48 h, basal, profiling panel (AID 1165); details: higher = more signal;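 also: viability of MM1S multiple myeloma cells under basal unstimulated conditions; test concentration not given here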
# [5] = calcein-AM signal in unstimulated myeloma cells – cell-based, calcein-AM fluorescence, 48 h, PK04 Diversity Set, profiling panel (AID 1166); details: RPMI8226 myeloma viability, higher = more signal;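 also: cells grown under basal conditions without added stimulus; test concentration not given here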
# [6] = JC-1 mitochondrial signal, unstimulated HepG2 cells – cell-based, JC-1 fluorescence, 24 h, 100 nL compound, profiling panel (AID 1167); details: HepG2 mitochondrial potential, higher = more signal; also: test concentration not given here
# [7] = JC-1 mitochondrial signal, unstimulated adipocytes – cell-based, JC-1 fluorescence, 3T3-L1 adipocytes, 24 h, 100 nL compound, profiling panel (AID 1168); details: JC-1 mitochondrial fluorescence, higher = more signal, called active from +8 up or from −8 down; also: test concentration not given here
# [8] = JC-1 mitochondrial signal, unstimulated myeloma cells – cell-based, JC-1 fluorescence, RPMI8226, 24 h, 100 nL compound, profiling panel (AID 1169); details: JC-1 mitochondrial potential fluorescence, higher = more signal; also: test concentration not given here
# [9] = JC-1 mitochondrial signal, unstimulated MM1S myeloma – cell-based, JC-1 fluorescence, 24 h, 100 nL compound, profiling panel (AID 1170); details: MM1S mitochondrial potential, higher = more signal; also: test concentration not given here
# [10] = resazurin metabolic signal in A549 cells – cell-based, resazurin fluorescence, 24 h, PK04 Diversity Set, profiling panel (AID 1171); details: A549 viability, higher = more signal, called active from +8 up or from −8 down; also: test concentration not given here
# [11] = resazurin metabolic signal in HepG2 cells – cell-based, resazurin fluorescence, 24 h, PK04 Diversity Set, profiling panel (AID 1172); details: HepG2 viability, higher = more signal; also: test concentration not given here
# [12] = budding yeast growth changes without added modifier – OD600, strain BY4716, 24 h, basal condition, primary screen (AID 1173); details: S. cerevisiae BY4716 growth, OD600, 24 h; higher = more signal, called active from +8 up or from −8 down
# [13] = viability profiling in MM1S myeloma cells – cell-based, resazurin fluorescence, basal, 24 h, PK04 Diversity Set, profiling panel (AID 1174); details: higher = more signal, called active from +8 up or from −8 down; also: test concentration not given here
# [14] = target: Dihydroorotate dehydrogenase (quinone), mitochondrial (Plasmodium falciparum (isolate 3D7)) (UniProt Q08210); assay: inhibition of P. falciparum DHODH – biochemical, C-terminal His tag, absorbance 600 nm, primary screen (AID 1175); details: PfDHODH enzyme, DCIP absorbance 600 nm; higher = more signal, called active from +8 up or from −8 down;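 also: recombinant parasite enzyme with a five histidine tag at its C terminus; test concentration not given here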
# [15] = inhibition of PAO1 biofilm formation – strain PAO1, LB-PBS medium, absorbance 600 nm, primary screen (AID 1176); also: test concentration not given here; details: P. aeruginosa PAO1 growth/biofilm, A600, 12 h; higher = more signal
# [16] = growth modulation of vineyard yeast isolate – strain RM11-1a, OD600, basal, 24 h, primary screen (AID 1177);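 also: cultures grown under basal conditions with no added stressor; test concentration not given here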; details: S. cerevisiae RM11-1a growth, OD600, 24 h; higher = more signal, called active from +8 up or from −8 down
# [17] = growth of efflux-deficient E. coli DRC39 – strain DRC39, OD650, 24 h, E. coli filamentation inducers, primary screen (AID 1178);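 also: growth measured as culture turbidity by optical density at 650 nm; test concentration not given here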; details: E. coli DRC39 acrAB, higher = more signal, called active from +8 up or from −8 down
# [18] = growth of efflux-deficient E. coli DRC39 – strain DRC39, OD650, 48 h, E. coli filamentation inducers, primary screen (AID 1179);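 also: screen aims at cell division blockers that make cells filament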; details: E. coli DRC39 delta-acrAB growth, higher = more signal, called active from +8 up or from −8 down
# [19] = viability profiling in RPMI8226 myeloma cells – cell-based, resazurin fluorescence, basal, 24 h, PK04 Diversity Set, profiling panel (AID 1180); details: higher = more signal;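 also: RPMI8826 multiple myeloma cell line at 5000 cells per well; test concentration not given here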
# [20] = target: E3 ubiquitin-protein ligase XIAP (Homo sapiens) (UniProt P98170); assay: small molecules binding XIAP protein – biophysical, small-molecule microarray, fluorescence 635 nm, primary screen (AID 1181); details: higher = more signal;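 also: score merges 667 nm emission and signal to noise over triplicate slides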
# Sequence of E3 ubiquitin-protein ligase XIAP (Homo sapiens) (P98170 whole entry, looked up): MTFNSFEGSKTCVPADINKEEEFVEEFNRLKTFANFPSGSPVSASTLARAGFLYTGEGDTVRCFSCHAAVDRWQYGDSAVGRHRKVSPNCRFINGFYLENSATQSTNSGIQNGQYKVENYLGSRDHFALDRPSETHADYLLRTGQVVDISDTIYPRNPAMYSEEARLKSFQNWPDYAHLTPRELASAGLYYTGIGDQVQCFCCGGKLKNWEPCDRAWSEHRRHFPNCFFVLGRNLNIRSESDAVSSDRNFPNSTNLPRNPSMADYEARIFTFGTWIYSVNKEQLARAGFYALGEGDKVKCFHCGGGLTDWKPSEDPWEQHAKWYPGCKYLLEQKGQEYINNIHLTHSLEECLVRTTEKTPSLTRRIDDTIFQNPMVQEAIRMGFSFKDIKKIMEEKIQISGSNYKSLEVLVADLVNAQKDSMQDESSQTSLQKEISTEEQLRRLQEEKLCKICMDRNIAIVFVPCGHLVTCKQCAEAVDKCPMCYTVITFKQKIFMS
# Sequence of Dihydroorotate dehydrogenase (quinone), mitochondrial (Plasmodium falciparum (isolate 3D7)) (Q08210 whole entry, looked up): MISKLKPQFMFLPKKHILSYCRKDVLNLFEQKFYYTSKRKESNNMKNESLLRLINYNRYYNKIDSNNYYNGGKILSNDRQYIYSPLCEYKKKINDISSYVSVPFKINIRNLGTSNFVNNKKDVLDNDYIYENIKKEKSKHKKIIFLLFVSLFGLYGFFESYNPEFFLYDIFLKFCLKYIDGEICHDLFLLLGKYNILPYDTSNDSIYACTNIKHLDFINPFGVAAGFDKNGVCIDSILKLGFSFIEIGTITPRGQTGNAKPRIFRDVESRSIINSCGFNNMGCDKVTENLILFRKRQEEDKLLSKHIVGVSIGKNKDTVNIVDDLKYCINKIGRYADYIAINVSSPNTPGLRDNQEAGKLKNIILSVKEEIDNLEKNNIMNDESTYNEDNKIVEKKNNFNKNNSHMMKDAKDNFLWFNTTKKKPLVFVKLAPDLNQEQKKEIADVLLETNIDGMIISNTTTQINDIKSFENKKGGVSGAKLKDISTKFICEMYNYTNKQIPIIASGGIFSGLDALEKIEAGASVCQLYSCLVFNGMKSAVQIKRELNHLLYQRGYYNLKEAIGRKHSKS
compound,measurement,setting,value
COC(=O)[C@@]1(Cc2ccc(OC)cc2)[C@H]2c3cc(C(=O)N4CCCC4)n(Cc4ccc(Cl)c(C(F)(F)F)c4)c3C[C@H]2CN1C(=O)c1ccccc1,z-score,[1],-0.305
same,z-score,[2],0.134
same,z-score,[3],0.931
same,z-score,[4],-0.963
same,z-score,[5],-0.741
same,z-score,[6],2.07
same,z-score,[7],0.15 (inactive)
same,z-score,[8],-0.671
same,z-score,[9],-1.63
same,z-score,[10],-0.134 (inactive)
same,z-score,[11],0.27
same,z-score,[12],0.681 (inactive)
same,z-score,[13],-0.267 (inactive)
same,composite z-score,[14],-0.902 (inactive)
same,z-score,[15],0.135 (inactive)
same,z-score,[16],0.276 (inactive)
same,z-score,[17],-0.88 (inactive)
same,z-score,[18],0.404 (inactive)
same,z-score,[19],-0.859
same,composite z-score,[20],-0.064
C=CCNC(=O)[C@@H]1[C@H]2C(=O)O[C@H](c3ccccc3)[C@H](c3ccccc3)N2[C@H](c2ccc(OCCO)cc2)[C@@]12C(=O)Nc1ccc(C#CC3(O)CCCCCC3)cc12,z-score,[1],-0.134
same,z-score,[2],1.84
same,z-score,[3],-1.39
same,z-score,[4],-1.29
same,z-score,[5],-2.43
same,z-score,[6],-1.16
same,z-score,[7],-0.848 (inactive)
same,z-score,[8],-0.862
same,z-score,[9],-0.962
same,z-score,[10],0.355 (inactive)
same,z-score,[11],-1.01
same,z-score,[12],0.933 (inactive)
same,z-score,[13],-2.37 (inactive)
same,composite z-score,[14],0.315 (inactive)
same,z-score,[15],2.09 (inactive)
same,z-score,[16],1.16 (inactive)
same,z-score,[17],-0.347 (inactive)
same,z-score,[18],-0.797 (inactive)
same,z-score,[19],-2
same,composite z-score,[20],-0.0095
COCCCNC(=O)[C@@]1(CCS(=O)(=O)c2ccccc2)COC(c2ccc(OCCCO)cc2)=N1,z-score,[1],-0.222
same,z-score,[2],1.11
same,z-score,[3],-0.771
same,z-score,[4],-0.181
same,z-score,[5],-0.49
same,z-score,[6],-0.903
same,z-score,[7],-0.736 (inactive)
same,z-score,[8],-0.249
same,z-score,[9],-0.0725
same,z-score,[10],-0.468 (inactive)
same,z-score,[11],-0.721
same,z-score,[12],-0.25 (inactive)
same,z-score,[13],-0.849 (inactive)
same,composite z-score,[14],-0.565 (inactive)
same,z-score,[15],0.19 (inactive)
same,z-score,[16],-0.19 (inactive)
same,z-score,[17],0.199 (inactive)
same,z-score,[18],0.103 (inactive)
same,z-score,[19],-0.508
same,composite z-score,[20],0.218
COC(=O)[C@@]1(Cc2ccccc2)[C@H]2c3cc(C(=O)N(C)C)n(Cc4ccc(C(F)(F)F)nc4)c3C[C@H]2CN1C(=O)c1ccccc1,z-score,[1],-1.28
same,z-score,[2],0.286
same,z-score,[3],-0.628
same,z-score,[4],-0.214
same,z-score,[5],-0.559
same,z-score,[6],1.71
same,z-score,[7],-1.09 (inactive)
same,z-score,[8],-0.727
same,z-score,[9],-0.79
same,z-score,[10],0.22 (inactive)
same,z-score,[11],-0.634
same,z-score,[12],2.47 (inactive)
same,z-score,[13],-1.11 (inactive)
same,composite z-score,[14],-0.125 (inactive)
same,z-score,[15],0.563 (inactive)
same,z-score,[16],1.02 (inactive)
same,z-score,[17],-0.46 (inactive)
same,z-score,[18],0.03 (inactive)
same,z-score,[19],-0.693
same,composite z-score,[20],-0.242
COCCOC(=O)N1C(=O)[C@@]2(c3cc(C#CCNC(N)=O)ccc31)[C@H](C(=O)Nc1nc3ccccc3s1)[C@H]1C(=O)O[C@H](c3ccccc3)[C@H](c3ccccc3)N1[C@@H]2c1ccccc1OCCO,z-score,[1],1.01
same,z-score,[2],0.706
same,z-score,[3],-0.0995
same,z-score,[4],0.223
same,z-score,[5],0.405
same,z-score,[6],-2.73
same,z-score,[7],2.4 (inactive)
same,z-score,[8],-0.981
same,z-score,[9],-1.64
same,z-score,[10],-1.29 (inactive)
same,z-score,[11],0.0277
same,z-score,[12],0.21 (inactive)
same,z-score,[13],-0.482 (inactive)
same,composite z-score,[14],-0.845 (inactive)
same,z-score,[15],3.44 (inactive)
same,z-score,[16],2.32 (inactive)
same,z-score,[17],0.405 (inactive)
same,z-score,[18],1.14 (inactive)
same,z-score,[19],-1.01
same,composite z-score,[20],-0.155
Cc1ccc(F)cc1S(=O)(=O)N[C@H]1CCN(Cc2ccc(OC(C)C)cc2)C1,z-score,[1],0.376
same,z-score,[2],-0.535
same,z-score,[3],-0.7
same,z-score,[4],-1.4
same,z-score,[5],-1.93
same,z-score,[6],-0.809
same,z-score,[7],0.416 (inactive)
same,z-score,[8],0.0436
same,z-score,[9],-1.41
same,z-score,[10],-0.477 (inactive)
same,z-score,[11],-0.757
same,z-score,[12],-9.28 (active)
same,z-score,[13],-1.1 (inactive)
same,composite z-score,[14],-0.0588 (inactive)
same,z-score,[15],-0.107 (inactive)
same,z-score,[16],0.297 (inactive)
same,z-score,[17],-1.42 (inactive)
same,z-score,[18],-2.48 (inactive)
same,z-score,[19],-1.19
same,composite z-score,[20],-0.0773
COc1ccc([Si](C)(C)[C@H]2[C@H](CCO)O[C@@]3(C(=O)N(Cc4ccc(NC(=O)[C@H](C)O)cc4)c4ccccc43)[C@@H]2C)cc1,z-score,[1],-3.33
same,z-score,[2],1.36
same,z-score,[3],-4.58
same,z-score,[4],-2.64
same,z-score,[5],-4.47
same,z-score,[6],-2.19
same,z-score,[7],0.843 (inactive)
same,z-score,[8],-1.11
same,z-score,[9],-2.31
same,z-score,[10],-5.03 (inactive)
same,z-score,[11],-4.93
same,z-score,[12],0.532 (inactive)
same,z-score,[13],-8.02 (active)
same,composite z-score,[14],-0.0575 (inactive)
same,z-score,[15],-0.753 (inactive)
same,z-score,[16],3.05 (inactive)
same,z-score,[17],-0.106 (inactive)
same,z-score,[18],-0.802 (inactive)
same,z-score,[19],-6.21
same,composite z-score,[20],-0.0592
COCCOC(=O)N1C(=O)[C@@]2(c3cc(C#CC4(O)CCCCCC4)ccc31)[C@H](c1ccc(O)cc1)N1[C@H](c3ccccc3)[C@H](c3ccccc3)OC(=O)[C@H]1[C@@H]2C(=O)N1CCCCCCC1,z-score,[1],0.717
same,z-score,[2],-0.854
same,z-score,[3],0.98
same,z-score,[4],-0.615
same,z-score,[5],-1.83
same,z-score,[6],-0.442
same,z-score,[7],-0.943 (inactive)
same,z-score,[8],-1.01
same,z-score,[9],0.0446
same,z-score,[10],-0.178 (inactive)
same,z-score,[11],0.0323
same,z-score,[12],-0.525 (inactive)
same,z-score,[13],0.341 (inactive)
same,composite z-score,[14],-1.45 (inactive)
same,z-score,[15],1.19 (inactive)
same,z-score,[16],0.478 (inactive)
same,z-score,[17],-0.298 (inactive)
same,z-score,[18],0.625 (inactive)
same,z-score,[19],-0.196
same,composite z-score,[20],-0.0351
